In PubChem BioAssay AID652104 (National Center for Advancing Translational Sciences (NCATS), 2013):
Screen size: about 410,000 compounds; about 7,200 (1.8%) were called active. Roughly 7% stayed inconclusive and do not appear here. This excerpt belongs to a sample that is enriched for actives. Values without a mark were called inactive. Calls come from the whole dose curve; as a rule, active = well fitted activation curve with a large enough effect; inconclusive = small, poorly fitted or top-dose-only effect, or another doubt; inactive = no such curve, though single readings can be large or run the other way.

Test: qHTS of TDP-43 Inhibitors; note: nearly all actives have a fitted effect of over 50% in size; for growth rescue (activation): % of control where 0% means no effect
Conditions: TDP-43 expressing yeast growth rescue, BacTiter-Glo, 24 h; series mostly up to 46.1 µM; growth rescue (activation): at the top concentration
Procedure, shortened: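 In this qHTS, compounds that restore growth of yeast expressing TDP-43 appear as activators. Cells (OD600=0.02, galactose medium, raffinose-pregrown) are incubated with compound 24 hr at 30 deg C and growth is quantified by BacTiter-Glo.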
Potency is the fitted concentration of half-maximal effect.

Row | Structure (SMILES) | growth rescue (activation) | Potency
1 | C/C(=N\N)c1c(-c2ccccc2)c2cc(Br)ccc2[nH]c1=O | -15.3% | 
2 | O=C1CC(c2cccc(Br)c2)C2=C(CCCC2=O)N1 (configuration not stated) | 5.37% | 
3 | Cc1ccc(CN2CCCn3nc(C(=O)NCc4ccccc4Cl)cc3C2=O)cc1 | 19.2% | 
4 | CC1CCC(N2CC(=O)N(CCC3=CCCCC3)C(c3ccc(F)cc3)C2=O)CC1 (configuration not stated) |  | inactive
5 | Cc1ccc(-n2cnc3cc(C(=O)NCCC4=CCCCC4)ccc32)cc1Cl | 7.7% | 
6 | CCSc1nnc(NC(=O)c2cc(=O)c3cc(C)c(C)cc3o2)s1 | 21.7% | 
7 | CCOc1ccc(N2CC(c3nc4ccccc4n3CCOc3ccc(OC)cc3)CC2=O)cc1 (configuration not stated) | 13.9% | 
8 | CNC(=O)c1ccc(-c2nc(CN3CCc4ccccc43)c(C)o2)cc1 |  | 10 µM (active)
9 | CCOc1ccccc1NC(=O)c1ccc2c(c1)CCN2S(=O)(=O)c1ccc(C)cc1 | -0.207% | 
10 | O=C(Nc1cc(C(F)(F)F)ccc1Cl)c1ccc2c(c1)CCN2S(=O)(=O)c1ccccc1 | 0.492% | 
11 | CCCn1nc(C(=O)OCc2nc(N)nc(Nc3ccccc3C)n2)c2ccccc2c1=O | 9.98% | 
12 | COc1ccc(CC(=O)Nc2nnc3n2CCS3)cc1OC | -14.5% | 
13 | CCOc1cc2[nH]c(=O)n(Cc3ccc(C(=O)NCCN(CC)CC)cc3)c(=O)c2cc1OCC | 25.5% [at 9.22 µM] | 
14 | COc1ccc2c(c1)CCc1c(C(=O)N3CCCC3)noc1-2 | -5.8% | 
15 | O=C(O)CCC(=O)NCc1ccc(C(=O)O)cc1 | 11% | 
16 | C/C(=N/OC(=O)c1c(-c2c(F)cccc2Cl)noc1C)c1cnccn1 | 3.39% | 
17 | Brc1ccc(C2=CC(c3ccco3)n3ncnc3N2)cc1 (configuration not stated) |  | 12.6 µM (active)
18 | COc1ccc(CC(=O)N/N=C/c2cc([N+](=O)[O-])cc(Br)c2O)cc1 |  | 6.31 µM (active)
19 | CC(C)CC(N=C1NC(C)(C)Cc2ccccc21)C(=O)O (configuration not stated) | -13.2% | 
20 | COc1ccc2c(c1)CCc1c(C(=O)Nc3cc(C)ccc3O)noc1-2 | 13% | 
21 | Cc1cccc(OCC(=O)N(Cc2ccc(C(C)C)cc2)Cc2ccco2)c1C | -2.83% | 
22 | COCCCNC(=O)c1c(NC(=O)c2cc(=O)c3cc(C)c(C)cc3o2)sc2c1CCCC2 | -1.04% | 
23 | CCN(c1ccc(Cl)cc1)S(=O)(=O)c1nnc(NC(=O)c2ccco2)s1 | 7.64% | 
24 | CN(C)c1ccnc2sc(C(=O)c3ccccc3)c(N)c12 |  | 6.31 µM (active)
25 | Cc1c(C(=O)N2CCCC2)oc2c1-c1nn(CC(=O)NCc3ccc(OC(C)C)cc3)cc1CC2 |  | 20 µM (active)

Row | Structure (SMILES) | growth rescue (activation) | Potency
26 | CCOc1ccc(N(Cc2ccccc2)C(=O)c2nc(S(C)(=O)=O)ncc2Cl)cc1 |  | 17.8 µM (active)
27 | COc1ccc(N)cc1NC(=O)CN1CCOCC1 | 13.4% | 
28 | CC(C)c1ccc(NC(=O)C2CCN(c3nc(-c4ccc(C(C)C)cc4)no3)CC2)cc1 | 15.4% | 
29 | CCOC(=O)C1C(=O)NC(N2CCN(c3ccccc3)CC2)=NC1c1ccco1 (configuration not stated) | 1.54% | 
30 | COc1ccc(S(=O)(=O)N2CCN(C(=S)NCC3CCCO3)CC2)cc1OC (configuration not stated) | -11.9% | 
31 | O=C(c1ccc(N2CCOCC2)c([N+](=O)[O-])c1)N1CCN(c2ccccc2F)CC1 |  | 14.1 µM (active)
32 | CC(=O)Nc1cccc(-c2cc(NC(C)=O)c3ncc(-c4ccccc4)n3c2)c1 | 29.7% | 
33 | Cc1ccc(Cl)cc1N1CCN(C(=O)CN2C(=O)COc3ccc(S(=O)(=O)N4CCOCC4)cc32)CC1 | 16.2% | 
34 | Cc1nnc(SCC(=O)NCCOc2ccc(Cl)cc2)n1-c1ccccc1 | 14.2% | 
35 | CC(C)(C)c1ccc(OCC(=O)N2CCC(c3nc4ccccc4s3)CC2)cc1 | 20.2% | 
36 | CCc1ccc(NC(=O)c2cc3c(=O)n(Cc4cccnc4)ccc3nc2C)cc1 | 6.57% | 
37 | Clc1ncn(CCOc2ccccc2)c1Cl |  | 17.8 µM (active)
38 | COc1ccc(OCC(=O)Nc2cc(C)c(Cl)cc2OC)c([N+](=O)[O-])c1 | -6.38% | 
39 | COc1cc(C(=O)N2CCN(C(=O)COc3cccc(C)c3)CC2)cc(OC)c1OC | 9.38% | 
40 | CCOC(=O)C1=C(NC(=S)NC(=O)c2ccccc2)c2ccccc2CC1(C)C | 16.4% | 
41 | CCOC(=O)Cc1csc(SCc2cc(=O)oc3cc(O)ccc23)n1 | 11% | 
42 | COc1cc(NC(=O)CN2CCN(S(=O)(=O)c3ccc(Br)cc3)CC2)cc(OC)c1 | -18.8% | 
43 | C[C@@H]1NS(=O)(=O)c2cc(Cl)ccc2O[C@@H]1c1ccccc1 |  | 17.8 µM (active)
44 | CSc1nc(-c2ccc(F)cc2)nc2c1Cc1c(CO)cnc(C)c1O2 | 21.5% | 
45 | Cc1cc(NC(=O)c2cccc(Cl)c2)ccc1-c1cc2ccccc2oc1=O | 0% | 
46 | COc1ccc2c(C)c(CCC(=O)NCc3ccc(OC)c(OC)c3)c(=O)oc2c1 | 5.65% | 
47 | O=C(c1cccc(Cl)c1)N1CCN(CCc2ccncc2)CC1 | -9.8% | 
48 | O=C(C(=O)N1CCC(c2ccccc2)CC1)c1ccccc1 |  | 12.6 µM (active)
49 | Cc1cc(OCc2ccc(C(=O)Nc3ccc(C(=O)O)cc3)o2)ccc1Cl | -9.15% | 
50 | CC1Cc2ccccc2N1C(=O)CSc1nc2ccccc2o1 (configuration not stated) |  | 12.6 µM (active)

Row | Structure (SMILES) | growth rescue (activation) | Potency
51 | O=C(CSc1ccc2nnc(-c3ccccc3)n2n1)N1CCCc2ccccc21 | 7.54% | 
52 | CCSc1ncc(Cl)c(C(=O)Nc2c(C(=O)c3ccccc3)oc3ccccc23)n1 | 2.95% | 
53 | N#Cc1ccc(C2=CC(=O)C[C@H](c3ccc(Cl)cc3)C2)cc1 |  | 17.8 µM (active)
54 | CCOC(=O)C1CCN(c2ncnc3c2c(-c2ccccc2)cn3-c2cccc(C)c2)CC1 | 14.6% | 
55 | Cc1cccn2c(=O)c(C(=O)NC(C)c3ccccc3)cnc12 (configuration not stated) | 7% | 
56 | Cc1ccccc1Cn1c(C)c(C(=O)NCc2cccc(C(F)(F)F)c2)sc1=O | 22.3% | 
57 | CCOC(=O)c1cc2c(=O)n3ccccc3nc2n(CC2CCCO2)c1=NC(=O)c1ccc(C(C)(C)C)cc1 (configuration not stated) | 3.37% | 
58 | COc1ccccc1OCCC(=O)OCC(=O)NC(=O)NC(C)(C)C | -2.09% | 
59 | CCC1CCCCN1Cc1c(O)ccc2c(=O)c(Oc3ccccc3Cl)c(C(F)(F)F)oc12 (configuration not stated) | 19.5% | 
60 | COc1ccc(C2=NC3(CCCCC3)N(CC(=O)Nc3ccc(C(C)C)cc3)C2=O)cc1 | 19.3% | 
61 | CCOC(=O)c1ccc(NC(=O)c2c(NCc3cccc(OC)c3)sc3c2CCC3)cc1 | 8.24% | 
62 | COc1ccc(-c2cc(-c3ccc(F)cc3)nc3c2COc2ccccc2-3)cc1 | 11.8% | 
63 | Cc1ccc2nc(/C(C#N)=C/c3ccc(-c4ccc(C(=O)OC(C)C)cc4)o3)[nH]c2c1 | 29.7% | 
64 | CCN(CCCNC(=O)c1cc2c(=O)n(CC)c3ccccc3c2s1)Cc1ccccc1 | 2.18% | 
65 | O=S1(=O)CC(N2CCC(Cc3ccccc3)CC2)CN1Cc1ccccc1 (configuration not stated) | 9.43% | 
66 | CS(=O)(=O)N(CC(=O)Nc1ccc(Cl)c(Cl)c1)C1CCCCC1 |  | 15.8 µM (active)
67 | O=S(=O)(c1ccc(Br)c2ccccc12)N1CCOCC1 |  | 14.1 µM (active)
68 | O=S(=O)(c1cccc(C(F)(F)F)c1)N1c2ccccc2-n2cccc2C1c1cccnc1 (configuration not stated) |  | 25.1 µM (active)
69 | O=C1NC(c2cc3c(cc2Cl)OCO3)Oc2ccccc21 (configuration not stated) |  | 22.4 µM (active)
70 | COc1ccc(Cl)cc1C(=O)OCC(=O)NCc1cccs1 | -0.926% | 
71 | O=C(Nc1ccc2c(c1)OCO2)C1CC(c2c(F)cccc2Cl)=NO1 (configuration not stated) |  | 10 µM (active)
72 | Cc1cccc(N2CCN(C3=C(c4ccccc4)C(=O)c4ccccc43)CC2)c1C | 14.2% | 
73 | Cc1ccc(S(=O)(=O)c2nc(-c3ccco3)oc2SCC(=O)Nc2ccc(F)cc2)cc1 | 25% | 
74 | O=C(O)C1CC(=O)N(Cc2cccnc2)C1 (configuration not stated) | -14.9% | 
75 | N/C(=N\OC(=O)CCc1ccccc1)c1cccnc1 | 8.83% | 

Row | Structure (SMILES) | growth rescue (activation) | Potency
76 | CCOc1ccc(NC(=O)C2CCN(S(=O)(=O)c3cc(-c4noc(C)n4)ccc3C)CC2)cc1 | -15% | 
77 | O=C(NC1CC(=O)N(c2ccc(F)cc2)C1)c1cccs1 (configuration not stated) | 10.2% | 
78 | CN1C(=O)c2[nH]nc(-c3ccc(F)cc3)c2C1c1ccccn1 (configuration not stated) | -14.3% | 
79 | Cc1cc(C)c(S(=O)(=O)N2CCOCC2)cc1C | -6.06% | 
80 | O=C(CSCc1ccc([N+](=O)[O-])cc1)Nc1cccc(C(=O)Nc2ccccc2C(=O)O)c1 | -13.9% | 
81 | Cc1ccc(C(=O)Oc2ccc(C(=S)N3CCOCC3)cc2)cc1 | 26% | 
82 | CCn1c(=O)c2cc(C(=O)Nc3cccc(C(C)=O)c3)sc2c2ccccc21 | 6.15% | 
83 | CC(N=Cc1nc(-c2ccccc2)oc1O)c1ccccc1 (configuration not stated) |  | 12.6 µM (active)
84 | Cc1ccc(C2CCN(C(=O)c3cnn(-c4ccccc4Cl)c3C3CCN(C(=O)OC(C)(C)C)CC3)C2)cc1 (configuration not stated) | 14.4% | 
85 | COc1ccc(-c2noc(-c3ccc(N4CCN(c5ccccc5)CC4)c([N+](=O)[O-])c3)n2)cc1OC | 22.5% | 
86 | COc1ccc(CNC(=O)c2ccc(-c3cccnc3)c3ccoc23)cc1OC | 0% | 
87 | Cc1ccc(NC(=O)c2cn3c4c(ccc(Cl)c4c2=O)OC(C)C3)cc1C (configuration not stated) | 8.62% | 
88 | CN(C)c1ccc(C(CNS(=O)(=O)c2cc(F)ccc2F)N2CCOCC2)cc1 (configuration not stated) | -9.72% | 
89 | O=[N+]([O-])c1ccc2c(c1)Nc1nc3ccccc3nc1N2 |  | 22.4 µM (active)
90 | CCOC(=O)c1ccc(NC(=O)Cn2cc(S(=O)(=O)Cc3ccccc3F)c3ccccc32)cc1 | 19% | 
91 | CC(C)NC(=O)c1ccc(Sc2ccccc2)c([N+](=O)[O-])c1 | -0.383% | 
92 | CC1CC2=C(CC1/C=N/NC(N)=S)C(C)(C)CCC2 (configuration not stated) |  | 22.4 µM (active)
93 | CCCN(CCC)S(=O)(=O)c1ccc(C(=O)Nc2sc3c(c2C(=O)OC)CCN(CC)C3)cc1 | -1.8% | 
94 | CCC(=O)N1CCc2cc(Br)cc(S(=O)(=O)CCC(=O)NCCc3ccc(OC)c(OC)c3)c21 | -3.94% | 
95 | CCOc1cccc(CC(=O)N2CCc3c([nH]c4ccccc34)C2c2ccc(OC)cc2)c1OCC (configuration not stated) | -0.232% | 
96 | CCCOc1ccccc1C1CC(=O)Nc2cc3c(cc21)OCO3 (configuration not stated) |  | 20 µM (active)
97 | CS(=O)(=O)N(CC(O)Cn1c2ccccc2c2ccccc21)c1cccc2ccccc12 (configuration not stated) | -13.6% | 
